PubChem BioAssay (NCATS)
Records with an inconclusive call do not appear. Where a call stands in place of a potency, no number is given. Activity calls are given as the source filed them. Calls come from the whole dose curve; as a rule, active = well fitted curve in the direction sought with a large enough effect; inconclusive = small, poorly fitted or top-dose-only effect, or another doubt; inactive = no such curve, though single readings can be large; an effect the other way counts as inactive or inconclusive.

Experiments:
[1] = biological target: Aldehyde dehydrogenase, mitochondrial (Homo sapiens) (UniProt P05091); assay: qHTS for Inhibitors of the Aldehyde Dehydrogenase Family (ALDH2) Primary screen (AID 2061308); note: nearly all actives have a fitted effect of over 55% in size
[2] = biological target: Retinaldehyde dehydrogenase 3 (Homo sapiens) (UniProt P47895); assay: qHTS for Inhibitors of the Aldehyde Dehydrogenase Family (ALDH1A3) Primary screen (AID 2061315)

SMILES | Potency [1] | Potency [2]
O=C1C[C@]23C=CCN4CCC5c6cc7c(cc6N1[C@@]5(CC2)C43)OCO7 (stereo not given in full) | inactive | inactive
FC(F)(F)c1ccccc1-c1nc(NCc2cccc(Cl)c2)c2ccccc2n1 | inactive | inactive
O=C(Nc1ncc([S+](=O)([O-])N2CCOCC2)s1)c1cccc(Br)c1 | inactive | inactive
CCOc1ccc(CCNC(=O)c2cc3sccc3n2Cc2ccc(Cl)c(F)c2)cc1OCC | inactive | inactive
CCCn1c(C)nc2c(NCCN(CC)CC)nc(C)nc21 | inactive | inactive
N#Cc1nc(Nc2ccc(Br)cc2)nc(NC2CCCC2)n1 | inactive | inactive
O=C(Nc1cccnc1)C1CCCCC1 | inactive | inactive
Cc1ccc(S(=O)(=O)Nc2cnccc2C(=O)Nc2nc(-c3nc4ccccc4s3)cs2)cc1 | inactive | inactive
Cn1ccc2cc(-c3ccc4ncnc(NCc5cccs5)c4c3)ccc21 | inactive | inactive
Cc1nc(C)c(-c2ccc3ncnc(NCCc4cnc[nH]4)c3c2)s1 | inactive | inactive
CCN1CCN(c2cccc(Nc3nn4c(=O)c5ccccc5nc4s3)c2)CC1 | inactive | inactive
O=C(OCC#CCSc1nnc(-c2ccc3ccccc3c2)o1)c1cccc(F)c1 | inactive | inactive
O=C(Nc1ccccc1)C1CCN(c2ncc(-c3ccc4c(c3)OCCCO4)s2)CC1 | inactive | inactive
C=C1CC2OC(=O)C(=C)C2C(OC(=O)/C(C)=C\C)CC2(C)OC1=CC2=O (stereo not given) | inactive | inactive
CC(=O)N1CCCc2cc(S(=O)(=O)Nc3ccc(C)c(C)c3)ccc21 | inactive | inactive
